High-throughput results (PubChem)
An excerpt weighted towards active compounds, which were near 19% of everything screened.
MCF10A rereplic – A quantitative high throughput screen for small molecules that induce DNA re-replication in MCF 10a normal breast cells. MCF 10A DNA re-replication, Hoechst nuclear intensity, 48 h. Potency, µM (doses to about 46.1 µM), for the others: top-dose activity, positive = re-replication, actives largely listed as activators. actives 2.9% (n = 350,000); further: potency means the concentration at half of the fitted maximal effect; % of control where 0% means no effect; nearly all actives have a fitted effect of over 50% in size
DT40 TDP1 CPT – qHTS for Inhibitors of human tyrosyl-DNA phosphodiesterase 1 (TDP1): qHTS in cells in presence of CPT. chicken DT40 Tdp1-/-;hTDP1 cells + 20 nM CPT, ATP luminescence, 48 h. Potency, µM (highest dose often 46.2 µM), inactives show at the top dose activity change, negative = growth inhibition, actives largely listed as inhibitors. actives 12% (n = 420,000). AID 686979, 2013; further: potency means the concentration at half of the fitted maximal effect; on the % scale 0 is the no-effect control and ±100 the full control effect; nearly all actives have a fitted effect of over 55% in size
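Cell growth measured by CellTiter-Glo luminescence after a minimum 48 h, 37 C compound exposure with 20 nM CPT in Tdp1-knockout DT40 cells stably expressing hTDP1, seeded 400/well; qHTS titration format.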
IL-1B inflam inh – qHTS for Inhibitors of Inflammasome Signaling: IL-1-beta AlphaLISA Primary Screen | actives 4.7% (n = 360,000) | activity change, % at 57.5 µM | THP-1 LPS/ATP IL-1B secretion, AlphaLISA, 16 h; active compounds read low; in the data active means activity change below about -50%; inconclusive means mostly about -30% to -49%; further: on the % scale 0 is the no-effect control and ±100 the full control effect
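Secreted IL-1B measured by AlphaLISA bead assay after 16 h compound exposure of THP-1 cells; compounds (final up to 57.5 uM) added 1 h before LPS (250 ng/mL) and ATP (1.25 mM) stimulation; lower signal means less secretion.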
SW480 rereplic – A quantitative high throughput screen for small molecules that induce DNA re-replication in SW480 colon adenocarcinoma cells; SW480 DNA re-replication, Hoechst DNA content imaging, 48 h; Potency, µM (titrated, usually from 46.1 µM), for inactives: at the top dose re-replication activation, usual class: activators; actives 1.8% (n = 340,000); further: potency means the concentration at half of the fitted maximal effect; % of control where 0% means no effect; nearly all actives have a fitted effect of over 55% in size
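Quantitative HTS format with DMSO vehicle controls; 48 hr drug incubation at 37 C, then 40 min Hoechst staining and scanning imager measurement at 405 nm excitation.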
DT40 TDP1 no CPT – qHTS for Inhibitors of human tyrosyl-DNA phosphodiesterase 1 (TDP1): qHTS in cells in absence of CPT; actives 15% (n = 420,000); Potency, µM (doses to about 46.2 µM), for the others: top-dose activity change, negative = growth inhibition, most hits filed as inhibitors; DT40 Tdp1-/- hTDP1 cells, no CPT, ATP luminescence, 48 h; further: potency means the concentration at half of the fitted maximal effect; on the % scale 0 is the no-effect control and ±100 the full control effect; nearly all actives have a fitted effect of over 55% in size
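Chicken DT40 Tdp1-/- cells stably complemented with human TDP1 were seeded at 400 cells/well with DMSO in place of 20 nM camptothecin. After compound pinning, cells grew at least 48 hr at 37 °C; viability read by CellTiter-Glo luminescence.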
BCR signal inh – qHTS Assay to Find Inhibitors of Chronic Active B-Cell Receptor Signaling. ABC-DLBCL IkBa-CBG/CBR reporter, luminescence ratio, 4 h. Potency, µM (highest dose often 46.1 µM), without a hit: at the top dose activity change, negative = inhibition, hits mostly inhibitors. actives 0.05% (n = 340,000). AID 493014, 2011; active means well fitted inhibition curve with a large enough effect in the signal ratio, with a control signal flat, not every such curve was filed as active; inconclusive means small, poorly fitted or top-dose-only effect, or effect the other way, or a change in a side signal; the % refers to the signal ratio;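 further: potency means the concentration at half of the fitted maximal effect; plate controls were basal doxycycline-induced cells for no effect and cells given 10 µM MG132 for full effect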
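Concentration-response series (up to 46 uM) were applied to TMD8 dual-reporter cells for 4 h at 37C with doxycycline. Green/red ratio, after filter-overlap correction, defined %Activity; red signal alone was normalised to basal cells and zero luminescence.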
* = called active by the depositor; ? = inconclusive; / = no result shown; ! = a repeat was not active; [ ] = remark or other dose. Unless noted, the call rests on the fitted dose curve; in most records, active means well fitted curve in the direction sought with a large enough effect; inconclusive means small, poorly fitted or top-dose-only effect, or another doubt; inactive means no such curve, though single readings can be large; an effect the other way counts as inactive or inconclusive.

SMILES | MCF10A rereplic | DT40 TDP1 CPT | IL-1B inflam inh | SW480 rereplic | DT40 TDP1 no CPT | BCR signal inh
O=C(NCCc1ccc(Cl)cc1)C(=O)NCC(c1ccco1)S(=O)(=O)c1cccs1 (configuration not stated) | / | 18.4µM* | / | / | ? | -10.1%
O=C(O)c1cc(N/N=C/c2ccc(-c3ccccc3)cc2)ccc1Cl | 3.26µM* | ? | 20.8 | ? | ? | ?
O=C(Nc1ccc(F)c(Cl)c1)N1CCC(CN2CCOCC2)CC1 | / | -12.6% | / | / | -26.4% | /
Clc1nc2ccccc2cc1/C=N/Nc1nc2ccccc2[nH]1 | -12.7% | ? | 23.2 | 2.3% | 14.6µM* | -1.6%
Nc1[nH]n(-c2ccccc2)c(=O)c1N=Nc1ccc2c(c1)OCO2 | 26.0% | -12.5% | -9.7 | 1.5% | ? | ?
Cc1ccc2nc(-c3ccc4c(c3)OCCO4)cn2c1 | 5.8µM* | 1.3µM* | 54.2 | 2.59µM* | 1.64µM* | ?
S=c1nc(-c2ccc(Br)cc2)oc2c1CCCC2 | 11.7% | 20.6µM* | 23.2 | -5.4% | -98.3% | -8.9%
NC(=O)c1ccccc1NC(=O)c1ccccc1Cl | 8.7% | -0.4% | -1.8 | 2.8% | ? | ?
c1ccn2cc(-c3ccc4c(c3)OCCO4)nc2c1 | 1.7% | 14.6µM* | -5.2 | -2.6% | 25.9µM* | ?
Cc1cc(C)c(S(=O)(=O)NCC2CCC(C(=O)NCCCN3CCC(C)CC3)CC2)c(C)c1 (configuration not stated) | 1.1% | ? | -20.7 | -3.1% | ? | 0.1%
CCOC(=O)Cc1c(C)nc2c(-c3ccccc3)c[nH]n2c1=O | ? | 18.4µM* | -15.9 | -4.5% | 2.31µM* | -0.5%
CC[N+](C)(C)CC/C=C1/c2ccccc2Sc2ccc(Cl)cc21 | -21.6% | 7.1% | / | -9.1% | -6.2% | -25.7%
CN(CC(=O)Nc1sccc1C(N)=O)S(=O)(=O)c1ccc(Cl)cc1 | ? | ? | 0.2 | 1.1% | ? | ?
COc1cc(OC)c(NC(=O)CSc2nc3ccncc3[nH]2)cc1Cl | / | 6.51µM* | / | / | 5.17µM* | ?
OCCc1c[nH]c2ccc(C(F)(F)F)cc12 | 3.1% | -13.6% | 18.7 | -2.3% | -25.7% | ?
CC(C)c1cc(N2CCN(C(=O)c3ccco3)CC2)n2c(nc3ccccc32)c1C#N | 23.1µM* | 14.6µM* | -15.1 | 28.7% | 20.6µM* | ?
O=c1cc(CSc2nnc(Nc3ccccc3)s2)nc2sccn12 | -9.0% | ? | -4.3 | -29.6% | ? | -3.4%
O=C(NCc1ccc(F)cc1)c1cc(-c2ccc(Cl)cc2)n[nH]1 | / | 7.31µM* | / | / | 8.2µM* | /
Cc1cc2oc3c(c(=O)c2cc1C)C(c1cccc(Br)c1)N(Cc1ccco1)C3=O (configuration not stated) | 10µM* | ? | -1.6 | -18.7% | ? | 1.5%
COCCNC(=S)N/N=C(\C)c1ccc(Cl)s1 | 10.2% | ? | -96.1* | 5.0% | 20.6µM* | ?
Cc1ccc(-c2nnc3c4ccccc4c(C)nn23)cc1NC(=O)c1ccccc1Cl | / | 3.4% | / | / | -27.1% | /
CCCn1c2ccc(C)cc2c2n[nH]c(=S)nc21 | 1.5% | ? | 0.1 | 14.6µM* | 14.6µM* | 0.3%
CCCN(C)C[C@H]1OCc2cnnn2CCCC(=O)N([C@H](C)CO)C[C@@H]1C | / | 0.9% | 6.3 | / | 14.6% | /
CCCCN(CCC(=O)O)c1ccc(/C=C/c2ccnc3ccccc23)cc1 | / | 5.62µM* | / | / | 15.8µM* | /
Cc1cccc(Nc2ncc3c(n2)CC(c2ccco2)CC3=O)c1 (configuration not stated) | 13.6% | ? | ? | -4.5% | 20.6µM* | -0.8%
SMILES | MCF10A rereplic | DT40 TDP1 CPT | IL-1B inflam inh | SW480 rereplic | DT40 TDP1 no CPT | BCR signal inh
CCCCN(C)c1c(C)nc2ccc(C(=O)N(C)CCN(C)C)cn12 | / | 0.8% | 4.9 | / | -1.9% | /
CSc1ccc(S(=O)(=O)N2CCC(C(=O)Nc3ccc(C(N)=O)cc3)CC2)cc1 | 30.0% | 8.9% | -10.8 | -0.1% | -5.6% | -7.8%
O=C(O)c1cccc(NC(=O)c2cccc(S(=O)(=O)N3CCc4ccccc43)c2)c1 | -2.3% | 3.0% | 42.2 | 2.7% | 9.2% | ?
CSc1ccccc1OCc1cc(C(=O)N(C)CCn2nc(C)cc2C)no1 | ? | 14.6µM* | 19.5 | ? | 20.6µM* | -12.4%
CCOC(=O)CSC1=NC(=O)/C(=C\c2ccc(OC(C)=O)cc2)S1 | 2.59µM* | 2.59µM* | -61.6* | ? | 2.91µM* | ?
COc1ccc(N2C(=O)/C(=C\c3ccco3)N=C2SCC(=O)N(C(C)C)C(C)C)cc1Cl | 18.3% | 16.4µM* | -13.7 | 1.9% | 16.4µM* | -3.2%
CN(C)c1ccc(Cc2cc3c(O)ccc(O)c3cc(Cc3ccc(N(C)C)cc3)c2=O)cc1 | ? | 3.66µM* | -112.6* | ? | 4.11µM* | /
O=C(CN1Cc2ccccc2OC(c2ccsc2)C1)NCC1OCCc2ccccc21 (configuration not stated) | / | 25.6%[9.04 µM] | / | / | -31.1% | /
COc1ccc(CCN(C(=O)c2snc(C(N)=O)c2N)C(C(=O)NCC2CCCO2)c2ccc(F)cc2)cc1OC (configuration not stated) | 8.1% | ? | 2.4 | -13.5% | 29.1µM* | 2.3%
COc1ccc(-c2cc(C(=O)Oc3ccc([N+](=O)[O-])cc3)c3ccccc3n2)cc1 | 18.4µM* | ? | 5.9 | ? | ? | -13.4%
O=C(O)c1ccc(N=N/C(=N\Nc2ccc(C(=O)O)cc2)c2ccccc2)cc1 | -30.7% | -27.2% | -4.2 | -0.5% | ? | 10.1%
O=C(NCCc1ccccn1)c1cc(-c2ccccc2Cl)nc2ccccc12 | ? | -29.7% | -4.4 | 1.2% | 18.4µM* | 6.6%
